Experimental data taken from the supplement of paper PMC11732987, “Enantioselective OTUD7B fragment discovery through chemoproteomics screening and high-throughput optimisation” (Communications Chemistry, 2025).

Experiments:
Assay in all cases: log2 ratio of Biotin-Ahx-Ub-VS probe labelling (fragment/DMSO); higher = less target engagement (more negative = stronger competition), active = hit call of the paper (q ≤ 0.05, log2 ratio ≤ -1)
Settings in all cases: compound concentration: 200 uM; treatment time: 3 h
USP19 = target: T1, USP19 (UniProt O94966)
T1 sequence (whole entry): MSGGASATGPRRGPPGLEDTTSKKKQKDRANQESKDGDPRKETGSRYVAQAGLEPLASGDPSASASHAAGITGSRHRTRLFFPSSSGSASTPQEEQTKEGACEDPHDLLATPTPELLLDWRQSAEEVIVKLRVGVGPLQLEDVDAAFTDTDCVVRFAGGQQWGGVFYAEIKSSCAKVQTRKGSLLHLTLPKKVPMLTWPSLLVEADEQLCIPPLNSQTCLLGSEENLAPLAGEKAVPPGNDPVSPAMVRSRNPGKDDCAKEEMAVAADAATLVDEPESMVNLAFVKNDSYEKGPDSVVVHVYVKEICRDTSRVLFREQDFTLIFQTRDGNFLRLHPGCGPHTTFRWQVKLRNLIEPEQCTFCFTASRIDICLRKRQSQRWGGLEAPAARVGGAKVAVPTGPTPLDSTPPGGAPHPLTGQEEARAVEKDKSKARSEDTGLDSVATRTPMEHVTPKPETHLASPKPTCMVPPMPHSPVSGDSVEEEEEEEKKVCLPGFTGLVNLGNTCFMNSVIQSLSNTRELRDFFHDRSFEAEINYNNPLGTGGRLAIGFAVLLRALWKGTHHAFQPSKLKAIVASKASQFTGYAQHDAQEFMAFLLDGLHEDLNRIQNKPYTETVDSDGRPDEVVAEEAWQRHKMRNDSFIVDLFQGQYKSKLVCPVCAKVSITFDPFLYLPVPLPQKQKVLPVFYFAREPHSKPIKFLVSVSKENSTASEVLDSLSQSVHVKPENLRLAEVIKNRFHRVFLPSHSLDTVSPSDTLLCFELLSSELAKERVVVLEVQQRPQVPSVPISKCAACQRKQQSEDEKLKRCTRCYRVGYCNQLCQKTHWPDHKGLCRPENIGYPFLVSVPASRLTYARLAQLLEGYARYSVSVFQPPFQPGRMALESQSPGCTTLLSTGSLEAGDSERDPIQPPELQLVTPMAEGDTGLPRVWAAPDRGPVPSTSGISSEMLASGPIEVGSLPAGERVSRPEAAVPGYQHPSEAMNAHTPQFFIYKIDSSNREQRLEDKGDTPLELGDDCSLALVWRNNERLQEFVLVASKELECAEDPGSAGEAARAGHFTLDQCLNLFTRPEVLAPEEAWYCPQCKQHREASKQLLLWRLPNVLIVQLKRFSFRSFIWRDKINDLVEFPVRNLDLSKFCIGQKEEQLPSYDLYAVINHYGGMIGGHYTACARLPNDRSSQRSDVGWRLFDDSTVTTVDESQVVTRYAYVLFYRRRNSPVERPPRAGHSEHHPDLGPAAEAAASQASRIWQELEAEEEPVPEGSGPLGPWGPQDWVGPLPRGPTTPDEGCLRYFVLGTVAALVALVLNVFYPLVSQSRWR
Summary of the method: (§1)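 Each value is an average log2 ratio of fragment to vehicle, tested by unpaired t-test. The underlying Spectronaut label-free quantities were global-median-normalised, and only proteins with ≥2 unique peptides were included. Triplicate HEK293T lysate samples (495 µg) were exposed to fragment at 200 µM or vehicle for 3 h, then to Biotin-Ahx-Ub-VS at 0.5 µM final for 1 h, before NeutrAvidin enrichment of labelled DUBs, LysC and trypsin digestion, and diaPASEF LC-MS/MS.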

USP22 = target: T2, USP22 (UniProt Q9UPT9)
T2 sequence (whole entry): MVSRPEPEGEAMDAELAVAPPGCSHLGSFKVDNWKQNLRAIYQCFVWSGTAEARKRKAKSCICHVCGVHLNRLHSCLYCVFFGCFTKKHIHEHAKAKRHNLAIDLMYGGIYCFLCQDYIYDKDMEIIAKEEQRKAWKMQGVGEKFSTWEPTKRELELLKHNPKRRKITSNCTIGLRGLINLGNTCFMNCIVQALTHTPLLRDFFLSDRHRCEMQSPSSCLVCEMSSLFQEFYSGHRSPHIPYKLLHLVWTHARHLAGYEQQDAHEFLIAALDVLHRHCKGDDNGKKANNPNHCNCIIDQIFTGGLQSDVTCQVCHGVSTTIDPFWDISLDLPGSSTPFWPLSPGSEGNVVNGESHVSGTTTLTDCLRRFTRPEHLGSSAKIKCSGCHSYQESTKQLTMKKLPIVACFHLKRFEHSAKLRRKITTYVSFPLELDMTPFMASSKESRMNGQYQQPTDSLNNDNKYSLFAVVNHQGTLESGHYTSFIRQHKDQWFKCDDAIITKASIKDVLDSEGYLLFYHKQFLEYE
Summary of the method: as §1

USP24 = USP24 (UniProt Q9UPU5)
Sequence of USP24 (Q9UPU5 whole entry): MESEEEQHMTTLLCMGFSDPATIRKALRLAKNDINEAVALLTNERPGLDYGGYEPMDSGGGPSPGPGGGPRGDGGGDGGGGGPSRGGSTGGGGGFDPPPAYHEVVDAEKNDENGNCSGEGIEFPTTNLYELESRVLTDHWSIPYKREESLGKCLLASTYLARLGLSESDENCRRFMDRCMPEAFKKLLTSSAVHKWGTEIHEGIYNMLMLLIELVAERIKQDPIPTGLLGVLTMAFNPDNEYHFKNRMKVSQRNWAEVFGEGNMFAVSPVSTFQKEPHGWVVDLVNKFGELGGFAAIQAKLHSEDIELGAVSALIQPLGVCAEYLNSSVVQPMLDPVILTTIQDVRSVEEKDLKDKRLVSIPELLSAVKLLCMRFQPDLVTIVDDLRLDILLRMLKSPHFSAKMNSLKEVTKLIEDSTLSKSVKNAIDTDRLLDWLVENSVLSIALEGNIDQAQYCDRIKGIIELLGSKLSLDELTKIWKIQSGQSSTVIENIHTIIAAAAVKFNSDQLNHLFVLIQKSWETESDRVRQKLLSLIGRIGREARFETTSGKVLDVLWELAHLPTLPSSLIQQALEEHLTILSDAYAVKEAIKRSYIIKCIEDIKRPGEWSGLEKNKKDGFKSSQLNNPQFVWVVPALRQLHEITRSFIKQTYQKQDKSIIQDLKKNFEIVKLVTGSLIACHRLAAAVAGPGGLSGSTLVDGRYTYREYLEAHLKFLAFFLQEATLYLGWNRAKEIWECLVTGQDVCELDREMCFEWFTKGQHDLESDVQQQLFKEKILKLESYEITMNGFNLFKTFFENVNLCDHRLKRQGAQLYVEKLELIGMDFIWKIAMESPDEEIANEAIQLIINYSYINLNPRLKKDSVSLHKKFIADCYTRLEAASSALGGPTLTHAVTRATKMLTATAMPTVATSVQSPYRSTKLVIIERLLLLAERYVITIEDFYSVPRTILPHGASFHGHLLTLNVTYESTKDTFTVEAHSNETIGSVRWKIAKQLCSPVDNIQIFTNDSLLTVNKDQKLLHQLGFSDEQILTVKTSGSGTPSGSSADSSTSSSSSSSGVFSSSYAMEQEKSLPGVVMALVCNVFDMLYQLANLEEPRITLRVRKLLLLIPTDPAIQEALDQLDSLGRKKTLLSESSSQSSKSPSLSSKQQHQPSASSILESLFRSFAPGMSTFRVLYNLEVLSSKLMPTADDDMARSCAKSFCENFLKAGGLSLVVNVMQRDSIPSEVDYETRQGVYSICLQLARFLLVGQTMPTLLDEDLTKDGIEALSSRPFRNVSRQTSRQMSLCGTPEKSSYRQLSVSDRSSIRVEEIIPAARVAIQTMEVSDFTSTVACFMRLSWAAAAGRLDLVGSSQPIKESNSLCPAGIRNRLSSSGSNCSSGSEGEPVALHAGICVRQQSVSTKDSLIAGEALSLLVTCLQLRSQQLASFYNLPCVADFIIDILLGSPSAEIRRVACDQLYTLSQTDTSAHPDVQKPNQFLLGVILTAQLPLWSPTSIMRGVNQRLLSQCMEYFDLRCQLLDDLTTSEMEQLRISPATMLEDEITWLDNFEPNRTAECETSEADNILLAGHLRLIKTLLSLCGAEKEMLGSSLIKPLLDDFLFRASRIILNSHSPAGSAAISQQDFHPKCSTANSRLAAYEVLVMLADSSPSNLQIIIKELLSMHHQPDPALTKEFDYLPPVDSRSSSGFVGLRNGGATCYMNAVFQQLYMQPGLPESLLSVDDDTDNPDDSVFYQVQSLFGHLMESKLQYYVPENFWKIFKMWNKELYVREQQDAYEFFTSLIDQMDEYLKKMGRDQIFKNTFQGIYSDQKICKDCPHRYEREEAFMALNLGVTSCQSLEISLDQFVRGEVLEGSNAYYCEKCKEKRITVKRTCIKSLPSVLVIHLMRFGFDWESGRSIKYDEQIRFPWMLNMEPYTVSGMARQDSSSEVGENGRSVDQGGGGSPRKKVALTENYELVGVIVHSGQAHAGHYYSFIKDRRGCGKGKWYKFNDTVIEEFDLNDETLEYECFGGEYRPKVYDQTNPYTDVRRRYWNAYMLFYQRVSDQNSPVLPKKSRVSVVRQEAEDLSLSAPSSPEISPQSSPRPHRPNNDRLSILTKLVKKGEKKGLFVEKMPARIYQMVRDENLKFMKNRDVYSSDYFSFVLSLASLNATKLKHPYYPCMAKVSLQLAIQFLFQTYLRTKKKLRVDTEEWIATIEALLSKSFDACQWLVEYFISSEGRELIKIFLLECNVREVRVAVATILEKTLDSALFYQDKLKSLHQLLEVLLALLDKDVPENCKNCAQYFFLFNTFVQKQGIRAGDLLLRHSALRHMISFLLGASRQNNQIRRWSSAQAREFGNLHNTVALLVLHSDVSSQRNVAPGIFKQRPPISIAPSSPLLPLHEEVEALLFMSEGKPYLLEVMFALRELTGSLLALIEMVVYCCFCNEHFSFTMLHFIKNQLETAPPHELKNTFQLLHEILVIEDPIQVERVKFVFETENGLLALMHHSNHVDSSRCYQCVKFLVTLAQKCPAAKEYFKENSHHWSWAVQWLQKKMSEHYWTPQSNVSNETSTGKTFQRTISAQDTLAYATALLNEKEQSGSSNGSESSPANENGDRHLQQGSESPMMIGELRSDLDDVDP
Summary of the method: as §1

USP25 = target: T3, USP25 (UniProt Q9UHP3)
T3 sequence (whole entry): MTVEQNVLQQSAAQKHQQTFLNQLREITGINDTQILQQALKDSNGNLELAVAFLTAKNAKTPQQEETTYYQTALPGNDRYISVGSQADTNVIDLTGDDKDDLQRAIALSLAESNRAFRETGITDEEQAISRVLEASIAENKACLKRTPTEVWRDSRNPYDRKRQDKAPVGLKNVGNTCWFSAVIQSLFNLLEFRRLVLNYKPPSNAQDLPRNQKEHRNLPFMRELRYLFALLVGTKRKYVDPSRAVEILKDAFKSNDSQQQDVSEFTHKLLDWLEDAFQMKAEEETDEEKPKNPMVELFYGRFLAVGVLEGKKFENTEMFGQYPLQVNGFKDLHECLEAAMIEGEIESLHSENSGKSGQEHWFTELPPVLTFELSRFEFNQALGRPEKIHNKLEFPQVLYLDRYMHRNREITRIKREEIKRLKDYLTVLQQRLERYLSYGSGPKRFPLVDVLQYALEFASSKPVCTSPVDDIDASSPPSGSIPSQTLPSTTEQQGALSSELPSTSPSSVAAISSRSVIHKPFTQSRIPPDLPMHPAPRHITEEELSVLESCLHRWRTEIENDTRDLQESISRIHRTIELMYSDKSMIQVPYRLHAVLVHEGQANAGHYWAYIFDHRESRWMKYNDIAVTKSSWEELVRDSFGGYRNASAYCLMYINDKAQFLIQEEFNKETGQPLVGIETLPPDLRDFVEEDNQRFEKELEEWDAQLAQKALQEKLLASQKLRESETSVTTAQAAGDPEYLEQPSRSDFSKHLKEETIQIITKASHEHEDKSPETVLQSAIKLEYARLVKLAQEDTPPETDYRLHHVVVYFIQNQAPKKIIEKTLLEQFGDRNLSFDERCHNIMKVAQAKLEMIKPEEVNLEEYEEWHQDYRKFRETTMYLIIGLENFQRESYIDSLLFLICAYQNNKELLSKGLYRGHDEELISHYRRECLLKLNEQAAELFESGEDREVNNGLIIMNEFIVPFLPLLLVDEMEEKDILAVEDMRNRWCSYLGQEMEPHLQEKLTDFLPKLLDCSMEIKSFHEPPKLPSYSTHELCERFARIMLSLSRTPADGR
Summary of the method: as §1

USP28 = target: T4, USP28 (UniProt Q96RU2)
T4 sequence (whole entry): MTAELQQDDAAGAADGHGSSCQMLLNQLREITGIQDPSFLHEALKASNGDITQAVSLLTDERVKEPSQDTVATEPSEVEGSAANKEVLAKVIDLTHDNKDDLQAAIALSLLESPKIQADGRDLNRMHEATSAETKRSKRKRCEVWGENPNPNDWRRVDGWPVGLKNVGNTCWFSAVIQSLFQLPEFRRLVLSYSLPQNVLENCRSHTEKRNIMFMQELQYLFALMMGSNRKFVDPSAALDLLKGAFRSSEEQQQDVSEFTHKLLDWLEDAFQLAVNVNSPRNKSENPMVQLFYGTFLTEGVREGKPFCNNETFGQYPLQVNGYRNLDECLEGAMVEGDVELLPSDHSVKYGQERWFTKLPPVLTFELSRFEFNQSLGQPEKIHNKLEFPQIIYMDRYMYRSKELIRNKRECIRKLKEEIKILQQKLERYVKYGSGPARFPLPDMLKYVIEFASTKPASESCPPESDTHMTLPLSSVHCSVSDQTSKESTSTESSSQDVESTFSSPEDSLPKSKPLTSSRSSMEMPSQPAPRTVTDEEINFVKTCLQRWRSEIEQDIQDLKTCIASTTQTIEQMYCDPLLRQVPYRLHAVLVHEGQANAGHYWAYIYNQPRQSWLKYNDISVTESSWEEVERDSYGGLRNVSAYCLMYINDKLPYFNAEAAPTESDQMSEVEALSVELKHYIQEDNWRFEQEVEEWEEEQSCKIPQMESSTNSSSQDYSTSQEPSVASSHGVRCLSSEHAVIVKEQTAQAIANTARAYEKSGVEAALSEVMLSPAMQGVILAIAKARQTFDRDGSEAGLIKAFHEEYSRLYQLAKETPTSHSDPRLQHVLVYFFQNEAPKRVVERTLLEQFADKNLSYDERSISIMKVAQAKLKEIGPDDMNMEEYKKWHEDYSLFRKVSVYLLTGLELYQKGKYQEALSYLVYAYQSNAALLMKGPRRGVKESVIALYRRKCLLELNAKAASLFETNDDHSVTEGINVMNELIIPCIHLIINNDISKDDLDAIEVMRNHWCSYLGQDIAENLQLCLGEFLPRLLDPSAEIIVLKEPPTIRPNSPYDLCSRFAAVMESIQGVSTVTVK
Summary of the method: as §1

Measured: log2 ratio of Biotin-Ahx-Ub-VS probe labelling

CNC(=O)C1CCN(C(=O)CCl)CC1
inactive: USP19 -0.122 | USP22 0.206 | USP24 -0.198 | USP25 -0.123 | USP28 -0.243
